The source of these data is PubChem BioAssay (NCI).

This is part of a sample that, as a whole, favours compounds with a hit. Of some 83,000 tested, about 20% had one in any assay.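 Step 1: grow cells in 96-well plates. Step 2: add test compound at a single concentration. Step 3: incubate 48 h. Step 4: record percent growth.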 Calls of active or inactive are those of the source. Rule for the calls: active = growth percent below 10; inactive = the rest.

The subject of one assay is 786-0 renal. The assay is described as follows: NCI-60 one-dose screen, 48 h (100 = growth as untreated, 0 = no growth, -100 = all killed). To be noted: 10 µM unless noted.
Regarding `COc1nc(Nc2cccc(C(F)(F)F)c2)nc(OC)n1`, the growth is 96.8% (inactive). Take `N#Cc1ccc2nc[nH]c2c1`: the growth is 106% (inactive). Still for that read-out and setting: in the case of `CCN(CC)c1ccc2nc3ccc(N=Nc4ccc(N(C)C)cc4)cc3[n+](-c3ccccc3)c2c1` it was -56.8% (active). Same read-out and setting: in the case of `CC1(c2ccccc2)CO1` (stereo unspecified) it was 102% (inactive); in that of `Cc1cc(Cl)cc(Cc2cc(Cl)cc(C)c2O)c1O`, 14.9% (inactive). Take `CC1(C)OC2C(CO)OC(n3ccc(=O)[nH]c3=O)C2O1` (stereo unspecified): the growth is 105% (inactive). For `CC(C)(C)NCCC(O)c1cc(C(F)(F)F)nc2c(C(F)(F)F)cccc12` (stereo unspecified), the growth was 80.3% (inactive).

Turning to `CN1CCCN(C(c2ccccc2)c2ccc(Cl)cc2)CC1` (stereo unspecified), the growth was 73.3% (inactive). The same measure, in the same setting: in the case of `CCOC(C=O)OCC` it was 99.7% (inactive); in that of `C=C1CC2(OC1=O)C(=O)N(C)c1ccc(I)cc12` (stereo unspecified), -71.5% (active); in that of `C=COC(=O)C(C)(C)C`, 96.2% (inactive).

Consider `O=C(OCc1ccccc1)n1nnc2ccccc21`, for which the growth is 98.7% (inactive). For the molecule `C/C(O)=C(/C=N/C(=S)Nc1ccccc1)C(=O)Nc1ccccc1C`, the growth was 102% (inactive). On to `CC(=O)Nc1ccc(/C=C2\SC(=S)N(/C=C(\C(C)=O)C(N)=O)C2=O)cc1`, for which the growth is 88.1% (inactive). `CC(C)C1CCC(C)C(O)C1` (stereo unspecified): the growth was 105% (inactive).

With `CC1(C)CCC(C)(C)NC(=S)N1`, the growth is 105% (inactive). On the same count and under the same terms, in the case of `Nc1ccc2ccccc2c1-c1c(N)ccc2ccccc12` it was 49.3% (inactive); in that of `CCOC(OCC)C(=O)c1ccccc1`, 107% (inactive); in that of `COc1ccc2c(c1)Nc1ccccc1S2`, 98.7% (inactive). On the same count and under the same terms, in the case of `C=CC(=O)OC1CCC(C(C)(C)CC)CC1` (stereo unspecified) it was 105% (inactive); in that of `CCOC(=O)c1c(C)[nH]c(C)c1C=O`, 91.8% (inactive). Take `CCC12OC(COc3ccccc3)CN1CCN2c1ccccc1` (stereo unspecified): the growth was 96.6% [100 µM] (inactive). In the case of `CCOC(=O)N[C@H]1CCc2cc(OC)c(OC)c(OC)c2-c2ccc(SC)c(=O)cc21`, the growth was 15.6% (inactive). Take `CCCCCCCCCCCCCCCCOc1ccccc1NC(=O)CC(C)=O`: the growth was 59.8% (inactive). On the same count and under the same terms, in the case of `Cc1nc(C)c(C(=O)O)cc1C(=O)O` it was 112% (inactive). The same measure, in the same setting: in the case of `Nc1ccn(C2CC(N)C(CO)O2)c(=O)n1` (stereo unspecified) it was 94.1% (inactive); in that of `CCCNS(=O)(=O)c1ccc(Cl)cc1`, 97.6% (inactive); in that of `Clc1cccc(Cl)c1CSc1nc2ccccc2n2cccc12`, 96.9% (inactive).

For `Cc1cc(C(=O)c2ccccc2)cc(C)c1O`, the growth is 100% (inactive). The same measure, in the same setting: in the case of `CSCCC(NC(=O)C(Cl)Cl)C(=O)O` (stereo unspecified) it was 101% (inactive); in that of `CSCC[C@@H]1C(=O)N(C)[C@H](C(C)(C)C)N1C(=O)c1ccccc1`, 106% (inactive). Still for that read-out and setting: in the case of `ON1CCCC1` it was 98.4% (inactive). Still for that read-out and setting: in the case of `CC(C)N(C(=O)c1ccccc1)C(C)C` it was 106% (inactive); in that of `CC(=O)c1cccc(N(C)S(=O)(=O)c2ccc(C)cc2)c1`, 94% (inactive). Take `O=C(Nc1c(Cl)cc(Cl)cc1Cl)ON=C1CCCCC1`: the growth was 99.8% (inactive).

For the molecule `CCCCCCCCCCC(=O)CCCCCCCCCC`, the growth was 99.1% (inactive). For the molecule `Cc1c(-c2ccc(C3CCCCC3)cc2)nc2ccc(F)cc2c1C(=O)O`, the growth was 38% (inactive).

A further assay has as its system COLO 205 colon. Described as above. To be noted: 10 µM unless noted.
Turning to `COc1nc(Nc2cccc(C(F)(F)F)c2)nc(OC)n1`, the growth is 109% (inactive). On the same count and under the same terms, in the case of `CCN(CC)c1ccc2nc3ccc(N=Nc4ccc(N(C)C)cc4)cc3[n+](-c3ccccc3)c2c1` it was -89.9% (active). Still for that read-out and setting: in the case of `CC1(c2ccccc2)CO1` (stereo unspecified) it was 114% (inactive); in that of `Cc1cc(Cl)cc(Cc2cc(Cl)cc(C)c2O)c1O`, 101% (inactive); in that of `CC1(C)OC2C(CO)OC(n3ccc(=O)[nH]c3=O)C2O1` (stereo unspecified), 100% (inactive). The same measure, in the same setting: in the case of `Nc1ncnc(Nc2ccccc2)n1` it was 110% (inactive); in that of `CC(C)(C)NCCC(O)c1cc(C(F)(F)F)nc2c(C(F)(F)F)cccc12` (stereo unspecified), 97.7% (inactive); in that of `CN1CCCN(C(c2ccccc2)c2ccc(Cl)cc2)CC1` (stereo unspecified), 103% (inactive). On to `CCOC(C=O)OCC`, for which the growth is 105% (inactive). In the case of `C=C1CC2(OC1=O)C(=O)N(C)c1ccc(I)cc12` (stereo unspecified), the growth is -84.2% (active). Same read-out and setting: in the case of `O=C(OCc1ccccc1)n1nnc2ccccc21` it was 111% (inactive); in that of `C/C(O)=C(/C=N/C(=S)Nc1ccccc1)C(=O)Nc1ccccc1C`, 110% (inactive); in that of `CC(=O)Nc1ccc(/C=C2\SC(=S)N(/C=C(\C(C)=O)C(N)=O)C2=O)cc1`, 92.1% (inactive). Still for that read-out and setting: in the case of `CC(C)C1CCC(C)C(O)C1` (stereo unspecified) it was 111% (inactive); in that of `CC1(C)CCC(C)(C)NC(=S)N1`, 103% (inactive). Still for that read-out and setting: in the case of `Nc1ccc2ccccc2c1-c1c(N)ccc2ccccc12` it was 5.44% (active); in that of `CCOC(OCC)C(=O)c1ccccc1`, 104% (inactive); in that of `COc1ccc2c(c1)Nc1ccccc1S2`, 111% (inactive). With `C=CC(=O)OC1CCC(C(C)(C)CC)CC1` (stereo unspecified), the growth was 105% (inactive). On the same count and under the same terms, in the case of `CCC12OC(COc3ccccc3)CN1CCN2c1ccccc1` (stereo unspecified) it was 118% [100 µM] (inactive); in that of `CCOC(=O)N[C@H]1CCc2cc(OC)c(OC)c(OC)c2-c2ccc(SC)c(=O)cc21`, -4.99% (active); in that of `CCCCCCCCCCCCCCCCOc1ccccc1NC(=O)CC(C)=O`, 131% (inactive).

Regarding `Nc1ccn(C2CC(N)C(CO)O2)c(=O)n1` (stereo unspecified), the growth was 97.7% (inactive).

On to `CCCNS(=O)(=O)c1ccc(Cl)cc1`, for which the growth was 102% (inactive).

In the case of `Clc1cccc(Cl)c1CSc1nc2ccccc2n2cccc12`, the growth was 91.2% (inactive).

Consider `Cc1cc(C(=O)c2ccccc2)cc(C)c1O`, for which the growth is 103% (inactive). Regarding `CSCCC(NC(=O)C(Cl)Cl)C(=O)O` (stereo unspecified), the growth was 99.7% (inactive). `CSCC[C@@H]1C(=O)N(C)[C@H](C(C)(C)C)N1C(=O)c1ccccc1`: the growth is 113% (inactive).

In the case of `ON1CCCC1`, the growth is 113% (inactive). On the same count and under the same terms, in the case of `CC(C)N(C(=O)c1ccccc1)C(C)C` it was 114% (inactive). Still for that read-out and setting: in the case of `CC(=O)c1cccc(N(C)S(=O)(=O)c2ccc(C)cc2)c1` it was 116% (inactive); in that of `O=C(Nc1c(Cl)cc(Cl)cc1Cl)ON=C1CCCCC1`, 126% (inactive). The same measure, in the same setting: in the case of `CCCCCCCCCCC(=O)CCCCCCCCCC` it was 107% (inactive).

Consider `Cc1c(-c2ccc(C3CCCCC3)cc2)nc2ccc(F)cc2c1C(=O)O`, for which the growth is 44.2% (inactive).
